# Test results taken from PubChem BioAssay AID588351 (The Scripps Research Institute Molecular Screening Center, 2011).
# Out of some 1,900 compounds screened, about 1,600 (84%) were called active.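 How the source made its calls: active means mean activation above a set limit taken from the primary screen (cut at about 8% in these data); inactive means the rest.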 So high a share suggests a set chosen from earlier hits. The list is a sample of the results.
# Test: frataxin promoter-driven luciferase activation – cell-based, luminescence, HEK293 lucGAA850, triplicate, confirmation (AID 588351);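 further: 0% = DMSO wells and 100% = 10 µM SAHA wells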
# Conditions: HEK293 lucGAA850 FXN promoter luciferase reporter, 24 h; at 6 µM; active compounds read high
row,Compound,activation
1,CC(C)(C)c1ccc(OC(=O)N2CCCCC2)cc1,35% (active)
